From PubChem BioAssay AID624330 (Southern Research Specialized Biocontainment Screening …, 2012)
The campaign covered roughly 340,000 compounds. About 2,100 (0.62%) were called active.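 The calls were made as follows: active = first-screen hits whose inhibition reached a set limit at any dose in the follow-up dose series; inconclusive = inhibition above the set first-screen limit but never retested; inactive = the rest.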 A selection follows. Measured potencies and affinities stand elsewhere.

Biological target: Rac GTPase-activating protein 1 (Homo sapiens) (UniProt Q9H0H5)
Sequence (Q9H0H5 whole entry, looked up): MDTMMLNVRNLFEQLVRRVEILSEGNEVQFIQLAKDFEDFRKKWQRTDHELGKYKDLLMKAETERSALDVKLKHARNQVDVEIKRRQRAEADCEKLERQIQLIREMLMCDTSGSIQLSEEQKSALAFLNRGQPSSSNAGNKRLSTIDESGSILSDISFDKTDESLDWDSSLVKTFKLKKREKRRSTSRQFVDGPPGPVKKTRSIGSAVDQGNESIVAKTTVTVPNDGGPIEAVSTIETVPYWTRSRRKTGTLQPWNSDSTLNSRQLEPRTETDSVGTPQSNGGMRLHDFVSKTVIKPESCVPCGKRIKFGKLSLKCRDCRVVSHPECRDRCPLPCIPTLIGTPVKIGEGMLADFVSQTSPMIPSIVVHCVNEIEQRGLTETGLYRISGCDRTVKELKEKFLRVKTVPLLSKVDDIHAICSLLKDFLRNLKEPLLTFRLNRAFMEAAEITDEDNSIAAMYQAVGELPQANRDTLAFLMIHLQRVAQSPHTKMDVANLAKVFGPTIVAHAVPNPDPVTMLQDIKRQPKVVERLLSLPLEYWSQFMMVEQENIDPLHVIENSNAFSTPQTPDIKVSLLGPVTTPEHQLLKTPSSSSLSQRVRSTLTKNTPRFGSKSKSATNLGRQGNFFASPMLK
Experiment: MgcRacGAP GTPase-activating activity inhibitors, confirmation, biochemical, ADP Hunter fluorescence, primary and confirmatory (AID 624330);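 also: fluorescence reports GDP produced by GAP-driven GTP hydrolysis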
Conditions: MgcRacGAP-stimulated Rac1 GTP hydrolysis, at 30 µM, hits give high values, GST-tagged Rac1 F28L mutant substrate

inhibition, inactive:
Cc1c(Cl)cccc1NC(=O)CNCc1ccccc1F 5.19%
O=C(CNCc1ccccc1Cl)Nc1ccccc1N1CCCCC1 28.3%
CCCCn1c(N)c(N(CCOC)C(=O)CSCc2ccc(C)cc2)c(=O)[nH]c1=O 3.5%
Cc1ccc(NC(=O)CN(C)S(=O)(=O)c2cccs2)cc1C 2.54%
CCN=C1S/C(=C\c2sccc2C)C(=O)N1CC 8.79%
CC(C(=O)Nc1ccc2c(c1)OCO2)N(C)CC(=O)Nc1ccccc1Cl (configuration not stated) 6.56%
CSc1ccccc1C(=O)NCc1ccc2c(c1)OCO2 3.84%
COc1ccc2c(c1)[nH]c1c(=O)n(/N=C/c3ccc(OC)c(COc4ccccn4)c3)cnc12 6.37%
CC(C)N1C(=O)S/C(=C\c2ccc(-c3ccc(Cl)c(C(=O)O)c3)o2)C1=O 14.4%
CC(C)N1C(=O)S/C(=C/c2ccc(Sc3nc4ccccc4[nH]3)o2)C1=O 12.6%
CCc1nc2ccccc2c(=O)n1NC(=O)c1c(O)c2ccccc2n(CC)c1=O 11.3%
CCn1c(COc2ccc(Cl)cc2)nnc1SCC(=O)Nc1ccc2c(c1)OCCO2 9.81%
COc1ccc(C2=NN(c3ccccc3)C(=O)/C2=C\c2ccc(O)c(OC)c2)cc1 4.88%
NC1=NC(=O)C(=Cc2ccccc2)S1 -0.93%
COc1ccc(/C=C2/SC(c3ccc(C)cc3)=NC2=O)cc1OC 11.7%
COc1cc(/C=C2\SC(N)=NC2=O)ccc1OCC(=O)Nc1ccccc1C 1.31%
COc1ccc(/C=C2\SC(c3ccc(C)cc3)=NC2=O)cc1OC -0.09%
COc1cc(/C=C2/SC(=S)N(Cc3ccccc3)C2=O)ccc1O 11.1%
COc1ccc(/C=C2\SC(N)=NC2=O)cc1 3.78%
O=C(CN1C(=O)S/C(=C\c2ccc(O)cc2)C1=O)c1ccccc1 2.23%
COc1ccc(N2CC(C(=O)Nc3nnc(SCC(=O)N4CCOCC4)s3)CC2=O)cc1 (configuration not stated) 10.3%
CCCn1c(SCC(=O)Nc2cc(Cl)ccc2OC)nc(O)cc1=O 4.2%
CCOC(=O)C(CC)Sc1nc2c(c(=O)[nH]c(=O)n2C)n1C/C=C(/C)Cl (configuration not stated) 13.4%
CCc1cccc(NC(=O)CSc2nnc(Cc3ccc(OC)cc3)c(=O)[nH]2)c1 6.26%
CC(=O)c1cccc(Nc2cc(C)nc3c(C)cc(C)cc23)c1 11%
CC(=O)Nc1cccc2c1C(=O)N(c1ccccc1C)C2=O 9.72%
Cc1ccnc(NC(=O)Cn2c(=O)oc3ccccc32)c1 6.21%
Cn1cccc1/C=C1\SC(=O)N(c2ccc(O)cc2)C1=O 0.13%
Cc1ccc(NC(=O)CN2C(=O)S/C(=C\c3cccn3C)C2=O)cc1 2.72%
N/C(Cc1cccs1)=N\OC(=O)COc1ccc(Br)cc1 0.69%
COc1ccc(CNC(=O)CCOc2ccc(C(C)(C)C)cc2)cc1 4.83%
CSc1ccc(CN(C)CC(=O)NCc2ccccc2)cc1 4.61%
CN(CC(=O)NCc1ccc(F)cc1)Cc1cccc(Cl)c1 5.16%
COc1ccc(CNC(=O)CN(C)Cc2ccc(SC)cc2)cc1 9.14%
Cc1cccc(NC(=O)C2(C)CC3c4ccccc4C2c2ccccc23)c1C (configuration not stated) 4.55%
CC(C)(C)OC(=O)N[C@@H](Cc1ccccc1)C(=O)NCC1CCC(C(=O)N[C@@H](CC(=O)O)C(=O)O)CC1 (some centres not stated) -2.85%
COc1ccccc1N1CCN(C2CCN(S(=O)(=O)c3ccc(C)cc3)CC2)CC1 -5.5%
COc1ccc(S(=O)(=O)N2CCN(C3CCN(Cc4ccccc4)CC3)CC2)cc1 8.39%
O=S(=O)(c1ccccc1)N1CCN(C2CCN(Cc3ccccc3)CC2)CC1 9.41%
CCOC(=O)N1CCC(N2CCN(S(=O)(=O)c3ccc(C)cc3)CC2)CC1 22.2%
O=S(=O)(c1ccc(Cl)cc1)N1CCN(C2CCN(Cc3ccccc3)CC2)CC1 2.66%
CCOC(=O)N1CCC(N2CCN(S(=O)(=O)c3ccc(OC)cc3)CC2)CC1 20.1%
COc1ccc(S(=O)(=O)N2CCN(Cc3ccccc3)CC2)cc1 5.15%
COc1ccccc1N1CCN(C2CCN(S(=O)(=O)c3ccc4ccccc4c3)CC2)CC1 4.9%
O=c1c2ccccc2nnn1CSc1ccccc1F 8.16%
Cc1cccc(C(=O)NCC(=O)NC2CCC(C)CC2)c1 (configuration not stated) 3.71%
O=C(CSc1c2c(nc3ccccc13)CCC2)N1CCCC1 10.3%
Cc1ccn2cc(CCNC(=O)CC3CCCCC3)nc2c1 16%
O=C(c1cc(Cl)nc2ccccc12)N1CCCCC1 3.41%
CCN(CC)c1ccc(C(=O)Nc2cccc(F)c2)cc1 15.5%
CCN(CC)c1ccc(C(=O)NNC(=O)CCl)cc1 9.55%
Cc1ccc(-c2csc(NC(=O)c3ccccc3F)c2C(=O)O)cc1 5.32%
COc1cccc(COC(=O)c2cc(S(=O)(=O)N3CCCCC3)ccc2N2CCOCC2)c1OC -0.42%
O=C(Cc1ccc(F)cc1)NCCc1ccccc1 -3.3%
O=S(=O)(Cc1ccccc1)NCCc1ccc(F)cc1 -2.46%
COc1ccc(CCNC(=O)C(=O)NCCCN2CCOCC2)cc1 0.98%
COc1ccc(CC(=O)NCCN2CCOCC2)cc1 -0.23%
COc1ccc(CNS(=O)(=O)CCNCCc2ccccc2)cc1 6.36%
COc1ccc(CCNCc2ccc(OCc3ccccc3)cc2)cc1 -1.52%
O=C(c1ccc(Br)o1)N1CC=C(c2ccccc2)CC1 -9.29%
COCCCNC(=O)C1CCCN(S(C)(=O)=O)C1 (configuration not stated) 4.1%
N=c1c(S(=O)(=O)c2ccc(Br)cc2)cc2c(=O)n3ccccc3nc2n1C1CCCC1 3.79%
